# Experimental data reported in PubChem BioAssay (NCATS).
# The source made the active and inactive calls. Entries that show only a call come without a potency. The call rests on the fitted dose curve; in most records, active means well fitted curve in the direction sought with a large enough effect; inconclusive means small, poorly fitted or top-dose-only effect, or another doubt; inactive means no such curve, though single readings can be large or run the other way.
# Molecular target: Hexokinase-4 (Homo sapiens) + Glucokinase regulatory protein (Homo sapiens) (UniProt P35557+Q14397)
# Sequence (P35557 whole entry, looked up): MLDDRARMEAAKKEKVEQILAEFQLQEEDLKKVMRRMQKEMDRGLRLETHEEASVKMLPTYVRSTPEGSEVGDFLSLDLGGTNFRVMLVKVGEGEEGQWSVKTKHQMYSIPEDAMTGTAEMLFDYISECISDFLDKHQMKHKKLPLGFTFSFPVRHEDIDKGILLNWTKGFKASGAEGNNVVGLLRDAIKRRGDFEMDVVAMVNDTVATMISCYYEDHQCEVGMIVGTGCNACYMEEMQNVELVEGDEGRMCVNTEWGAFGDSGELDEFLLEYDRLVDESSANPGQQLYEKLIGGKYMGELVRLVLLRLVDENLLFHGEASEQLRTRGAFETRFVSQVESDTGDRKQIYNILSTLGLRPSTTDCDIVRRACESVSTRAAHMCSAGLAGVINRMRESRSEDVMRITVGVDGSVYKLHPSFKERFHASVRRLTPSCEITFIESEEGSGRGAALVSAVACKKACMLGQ
# Sequence (Q14397 whole entry, looked up): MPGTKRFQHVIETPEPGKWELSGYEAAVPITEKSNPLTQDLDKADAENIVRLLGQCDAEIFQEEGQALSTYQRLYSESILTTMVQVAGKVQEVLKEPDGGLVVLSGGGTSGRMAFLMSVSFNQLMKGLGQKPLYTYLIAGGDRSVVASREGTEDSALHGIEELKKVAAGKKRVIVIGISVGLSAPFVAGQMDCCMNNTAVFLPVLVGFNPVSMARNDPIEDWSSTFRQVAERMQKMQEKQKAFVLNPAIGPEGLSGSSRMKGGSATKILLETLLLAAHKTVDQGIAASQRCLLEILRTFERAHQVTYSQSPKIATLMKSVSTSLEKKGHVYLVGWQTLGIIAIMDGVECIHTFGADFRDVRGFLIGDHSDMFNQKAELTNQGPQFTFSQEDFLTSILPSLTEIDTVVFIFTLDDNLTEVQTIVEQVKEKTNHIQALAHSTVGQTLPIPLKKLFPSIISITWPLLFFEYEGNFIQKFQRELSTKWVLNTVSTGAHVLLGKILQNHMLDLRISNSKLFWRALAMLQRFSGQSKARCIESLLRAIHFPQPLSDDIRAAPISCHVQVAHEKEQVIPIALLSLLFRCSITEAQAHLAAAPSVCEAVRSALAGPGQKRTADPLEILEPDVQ
# Assay: qHTS assay for inhibitors of recombinant human GCK-GKRP interaction: HTRF assay (AID 743207)
# Details: recombinant GCK-GKRP HTRF binding, 60 min, with sorbitol-6-phosphate; series mostly up to 57.5 µM
# From the text: Glucokinase (GCK) is a glucose sensor in hepatocytes and pancreatic beta-cells. Hepatic GCK is regulated by glucokinase regulatory protein (GKRP), which is predominantly localized to the liver. GKRP binds to GCK inhibiting its activity in the fasting state while in the presence of glucose the GKRP is displaced. There is an additional layer of regulation by fructose 1-phosphate and fructose 6-phosphate, which inhibit and enhance the GCK-GKRP interaction, respectively. GCK plays a role in glucose homeostasis and there is an interest in the development of strategies to activate GCK to lower blood glucose levels in type 2 diabetes. To date the majority of effort has focused on direct activation of GCK and the assays developed herein look to activate GCK by inhibiting its binding to GKRP. A compound that inhibits the interaction of GCK with GKRP could be important for the treatment of diabetes and can also be used as a tool compound to further elucidate GCK-GKRP biology. To that end, we have developed an HTS biochemical assay using HTRF technology for to interrogate the GCK-GKRP interaction. This assay was screened against a small compound library to look for modulators of activity.
# 3 uL of 5 nM GST-GCK and 5 nM FLAG-GKRP proteins with 2 uM S6P (columns 1-2, 4-48; Millipore, Billerica, MA) are dispensed into Greiner, white solid-bottom 1536-well assay plates; columns 3 receive buffer without GCK as a control for maximum inhibition. Buffer contains 2 mM MgCl2, 25 mM KCl, 25 mM Hepes, 1 mM DTT, 0.1% Tween 20 and 0.025% BSA and the pH was adjusted to 7.1. Compounds (23 nL) are then transferred via Kalypsys pin tool equipped with 1536-pin array (10 nL slotted pins, V&P Scientific, San Diego, CA). The library compounds are in columns 5-48 and columns 1-4 serve as controls with DMSO in columns 1 and 3 and 26 mM 1:1.5 fold serial of gluckokinase activator (GKA-EMD) in column 2 and 26 mM of the glucokinase activator (GKA-EMD) in column 4. Following addition of compound, 1 uL of detection antibodies (anti-Flag XL 665 and anti-GST K in reconstitution buffer from Cisbio, Bedford, MA; 0.7 ng/well and 0.0945 ng/well, respectively) is added, and the mixture is allowed to equilibrate for 60 minutes at room temperature. Data are normalized to DMSO-treated control columns with (maximum signal) and without (minimum signal) enzyme. Plates were read on an Envision plate reader (PerkinElmer, Shelton, CT, USA) with excitation at 320 nm and dual-wavelength detection at the Fret donor wavelength (615 nm) and the FRET acceptor wavelength (665 nm).
row,Structure (SMILES),Potency
1,CN(C)CCCc1cc(C(=O)Nc2ccc(-c3ccncc3)cc2)ccc1O,inactive
2,CC1CCN=C(N)S1 (stereo not given),inactive
3,O=C(O)/C=C/c1ccc(O)c(O)c1,inactive
4,O=C(O)C1CN(CCCP(=O)(O)O)CCN1 (stereo not given),inactive
5,Cn1c(=O)c2[nH]c(C3CCCC3)nc2n(C)c1=O,inactive
6,CN1Cc2sccc2C(c2ccc(O)c(O)c2)C1 (stereo not given),inactive
7,O=[N+]([O-])c1cccc2c(Br)[nH]nc12,inactive
8,CN(C)S(=O)(=O)c1ccc2c(c1)/C(=C/c1cc3c([nH]1)CCCC3)C(=O)N2,inactive
9,CC1=C(/C=C/C(C)=C/C=C/C(C)=C\C(=O)O)C(C)(C)CCC1,inactive
10,N=C(N)SCCN,inactive
11,Nn1nnc2ccccc21,inactive
12,CC(=O)SC1CC2=CC(=O)CC[C@]2(C)C2CC[C@@]3(C)C(CC[C@@]34CCC(=O)O4)C12 (stereo not given in full),inactive
13,CC1CNCCN1S(=O)(=O)c1cccc2cnccc12 (stereo not given),inactive
14,NC(N)=NC(N)=Nc1cccc(Cl)c1,inactive
15,CCCOC(=O)c1c(-c2ccccc2)nc(CC)c(C(=O)SCC)c1CCC,inactive
16,CC(=O)NCCc1c[nH]c2ccc(O)cc12,inactive
17,CSC(=N)N,inactive
18,COCc1nc2c([nH]1)c(=O)n(C)c(=O)n2CC(C)C,inactive
19,CCCn1c(=O)c(C)cn2nc(N)nc12,inactive
20,Cn1cc(C(F)(F)F)nc1-c1ccc(OCC(O)CNCCOc2ccc(O)c(C(N)=O)c2)cc1 (stereo not given),inactive

row,Structure (SMILES),Potency
1,NC(=O)c1cc[n+](CC2=C(C(=O)O)N3C(=O)[C@@H](NC(=O)[C@@H](c4ccccc4)S(=O)(=O)[O-])[C@H]3SC2)cc1,inactive
2,CN(CC[C@@H](Oc1ccc(C(F)(F)F)cc1)c1ccccc1)CC(=O)O,inactive
3,O=C(c1ccc2c(c1)OCCO2)N1CCCCC1,inactive
4,CCCCCCCCCCCCCCSCC(=O)O,inactive
5,COc1ccc(CCN(C)CCc2ccc(OC)c(OC)c2)cc1OC,inactive
6,O=c1[nH]c2ccccc2c2ccccc12,inactive
7,O=C(O)[C@H]1NCCC[C@H]1C(=O)O,inactive
8,O=[N+]([O-])c1cccc2cn[nH]c12,inactive
9,NC(=O)c1ccccc1,inactive
10,CNC(=O)c1cc2c(cn1)[nH]c1ccccc12,inactive
11,C=CCN1CCc2c(cc(O)c(O)c2Br)[C@@H](c2ccccc2)C1,inactive
12,O=C(O)/C=C/c1cnc[nH]1,inactive
13,C=CCN1CCc2c(cc(O)c(O)c2Cl)C(c2ccccc2)C1 (stereo not given),inactive
14,CCC1(O)CC2CN(CCc3c([nH]c4ccccc34)[C@@](C(=O)OC)(c3cc4c(cc3OC)N(C)C3[C@]45CCN4CC=C[C@@](CC)([C@@H](OC(C)=O)[C@]3(O)C(=O)OC)[C@H]45)C2)C1 (stereo not given in full),inactive
15,c1ccc2c(c1)CC(N1CCN(c3cccc4c3OCCO4)CC1)C2,inactive
16,Cn1c(=O)c2c(nc(/C=C/c3cccc(Cl)c3)n2C)n(C)c1=O,inactive
17,O=c1[nH]c(=S)[nH]c(-c2ccccc2)c1Cc1c(O)ccc2ccccc12,inactive
18,NCCCCN=C(N)N,inactive
19,CC1CCN(CC[C@H]2CCCN2S(=O)(=O)c2cccc(O)c2)CC1,inactive
20,C[C@H](NC(=O)/C(C#N)=C/c1ccc(O)c(O)c1)c1ccccc1,inactive
